# Test results taken from PMC7862700, “An all-to-all approach to the identification of sequence-specific readers for epigenetic DNA modifications on cytosine”.
# Legend:
# Assay in all cases: DAPPL (digital affinity profiling via proximity ligation, sequencing); 10 mM Tris-HCl pH 7.5, 50 mM NaCl, 1 mM DTT, 4% glycerol, room temperature, 30 min; GST-TFs on glutathione beads, 16-mer random dsDNA library, 0.1% formaldehyde crosslink after washing; high values mean tight binding
# Conditions in all cases: protein: recombinant; tags: N-terminal GST; dsDNA, one strand shown
# [1] = molecular target: T1, FLI1 (Homo sapiens, UniProt Q01543 1-452)
# T1 sequence: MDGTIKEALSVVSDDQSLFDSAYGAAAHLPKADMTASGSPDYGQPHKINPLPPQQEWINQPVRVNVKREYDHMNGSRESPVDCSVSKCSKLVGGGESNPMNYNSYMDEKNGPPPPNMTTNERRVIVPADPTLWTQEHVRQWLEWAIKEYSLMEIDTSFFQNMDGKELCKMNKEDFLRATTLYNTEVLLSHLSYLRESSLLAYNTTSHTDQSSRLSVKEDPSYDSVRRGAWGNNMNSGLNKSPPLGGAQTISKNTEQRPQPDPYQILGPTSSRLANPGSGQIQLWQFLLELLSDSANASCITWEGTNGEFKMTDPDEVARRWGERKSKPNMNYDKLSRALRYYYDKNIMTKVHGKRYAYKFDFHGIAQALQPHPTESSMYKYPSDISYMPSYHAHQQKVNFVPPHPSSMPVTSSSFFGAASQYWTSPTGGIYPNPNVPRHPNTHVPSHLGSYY
# How it was run: (§1)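 Binding signal is given per hexamer as its read frequency for a factor divided by its frequency in the tag-only sample. GST-fused human transcription factors were expressed in yeast, captured on glutathione beads, barcoded with DNA and pooled with that sample, then incubated with 200 nmole of a 16-mer random double-stranded DNA library in Tris/NaCl/DTT/glycerol buffer for 30 min at room temperature. The pools were then washed, crosslinked, proximity-ligated, amplified by PCR and sequenced on an Illumina NextSeq500.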
# [2] = molecular target: T2, ELK1 (Homo sapiens, UniProt P19419 1-428)
# T2 sequence: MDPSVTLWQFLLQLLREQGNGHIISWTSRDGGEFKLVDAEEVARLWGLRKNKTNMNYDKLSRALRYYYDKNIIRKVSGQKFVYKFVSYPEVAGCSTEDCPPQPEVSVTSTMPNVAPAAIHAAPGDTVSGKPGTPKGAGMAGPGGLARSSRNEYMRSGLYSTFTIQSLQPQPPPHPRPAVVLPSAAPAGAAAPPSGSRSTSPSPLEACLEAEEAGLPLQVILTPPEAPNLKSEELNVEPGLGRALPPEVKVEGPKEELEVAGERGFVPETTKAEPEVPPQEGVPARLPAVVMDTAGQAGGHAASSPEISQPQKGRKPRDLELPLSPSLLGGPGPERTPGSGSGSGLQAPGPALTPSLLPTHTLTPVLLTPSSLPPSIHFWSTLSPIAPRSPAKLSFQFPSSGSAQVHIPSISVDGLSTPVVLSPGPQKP
# How it was run: as §1
# [3] = molecular target: T3, GABPA (Homo sapiens, UniProt Q06546 1-454)
# T3 sequence: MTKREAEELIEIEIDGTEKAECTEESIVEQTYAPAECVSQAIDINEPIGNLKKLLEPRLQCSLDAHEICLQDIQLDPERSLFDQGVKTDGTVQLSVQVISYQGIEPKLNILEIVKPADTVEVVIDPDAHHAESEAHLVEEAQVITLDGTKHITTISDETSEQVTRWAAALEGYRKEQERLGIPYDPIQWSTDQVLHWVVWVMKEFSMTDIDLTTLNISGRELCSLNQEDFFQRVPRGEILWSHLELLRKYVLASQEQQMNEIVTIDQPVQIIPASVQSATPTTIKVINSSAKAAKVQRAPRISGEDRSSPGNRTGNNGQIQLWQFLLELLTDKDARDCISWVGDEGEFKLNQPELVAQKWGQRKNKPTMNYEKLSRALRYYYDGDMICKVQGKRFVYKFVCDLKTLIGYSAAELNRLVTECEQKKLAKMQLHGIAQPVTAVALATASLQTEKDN
# How it was run: as §1
# [4] = molecular target: T4, ERG (Homo sapiens, UniProt P11308 1-479)
# T4 sequence: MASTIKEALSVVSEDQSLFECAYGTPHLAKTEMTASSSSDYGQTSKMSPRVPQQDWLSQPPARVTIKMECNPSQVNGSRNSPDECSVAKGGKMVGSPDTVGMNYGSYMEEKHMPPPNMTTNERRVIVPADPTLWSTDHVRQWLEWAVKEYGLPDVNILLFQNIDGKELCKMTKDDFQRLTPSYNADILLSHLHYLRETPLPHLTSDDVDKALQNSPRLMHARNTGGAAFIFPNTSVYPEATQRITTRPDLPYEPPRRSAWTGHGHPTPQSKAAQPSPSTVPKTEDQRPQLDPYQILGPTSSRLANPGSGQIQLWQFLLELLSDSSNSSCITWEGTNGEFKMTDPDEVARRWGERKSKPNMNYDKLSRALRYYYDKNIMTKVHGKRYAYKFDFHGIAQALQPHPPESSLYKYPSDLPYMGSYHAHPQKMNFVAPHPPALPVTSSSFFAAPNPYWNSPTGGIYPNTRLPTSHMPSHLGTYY
# How it was run: as §1
# [5] = molecular target: ELF1 (Homo sapiens, UniProt P32519 1-619)
# How it was run: as §1
# [6] = molecular target: SPI1 (Homo sapiens, UniProt P17947 1-270)
# How it was run: as §1
# [7] = molecular target: SPIB (Homo sapiens, UniProt Q01892 1-262)
# How it was run: as §1
# [8] = molecular target: T5, ELK3 (Homo sapiens, UniProt P41970 1-407)
# T5 sequence: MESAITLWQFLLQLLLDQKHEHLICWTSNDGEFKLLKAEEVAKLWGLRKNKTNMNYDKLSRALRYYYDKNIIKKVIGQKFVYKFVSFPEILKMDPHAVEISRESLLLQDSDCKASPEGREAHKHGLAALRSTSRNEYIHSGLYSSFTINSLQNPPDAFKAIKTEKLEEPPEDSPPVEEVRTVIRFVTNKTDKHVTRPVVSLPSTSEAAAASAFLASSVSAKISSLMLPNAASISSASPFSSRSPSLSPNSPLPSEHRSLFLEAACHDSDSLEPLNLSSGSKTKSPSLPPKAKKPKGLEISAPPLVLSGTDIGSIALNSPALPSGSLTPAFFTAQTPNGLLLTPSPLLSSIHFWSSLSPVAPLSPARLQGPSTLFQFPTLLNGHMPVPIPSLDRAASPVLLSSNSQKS
# How it was run: as §1
# [9] = molecular target: T6, FEV (Homo sapiens, UniProt Q99581 1-238)
# T6 sequence: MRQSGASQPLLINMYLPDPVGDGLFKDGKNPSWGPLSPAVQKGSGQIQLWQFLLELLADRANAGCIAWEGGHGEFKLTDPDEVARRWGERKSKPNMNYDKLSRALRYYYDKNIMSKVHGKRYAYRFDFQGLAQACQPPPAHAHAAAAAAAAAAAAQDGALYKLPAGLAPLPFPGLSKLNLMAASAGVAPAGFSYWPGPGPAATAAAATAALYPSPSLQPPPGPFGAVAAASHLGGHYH
# How it was run: as §1
# [10] = molecular target: ETV5 (Homo sapiens, UniProt P41161 1-510)
# How it was run: as §1
# [11] = molecular target: T7, SPIC (Homo sapiens, UniProt Q8N5J4 1-248)
# T7 sequence: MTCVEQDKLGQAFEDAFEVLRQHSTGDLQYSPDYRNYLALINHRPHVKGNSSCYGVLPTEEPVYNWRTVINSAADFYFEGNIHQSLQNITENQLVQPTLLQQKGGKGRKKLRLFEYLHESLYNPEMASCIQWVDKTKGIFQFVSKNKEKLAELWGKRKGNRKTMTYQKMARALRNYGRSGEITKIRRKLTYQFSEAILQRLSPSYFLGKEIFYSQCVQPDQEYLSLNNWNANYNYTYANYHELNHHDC
# How it was run: as §1
# [12] = molecular target: ELF4 (Homo sapiens, UniProt Q99607 1-663)
# How it was run: as §1
# [13] = molecular target: ETV1 (Homo sapiens, UniProt P50549 1-477)
# How it was run: as §1
# [14] = molecular target: T8, ERF (Homo sapiens, UniProt P50548 1-548)
# T8 sequence: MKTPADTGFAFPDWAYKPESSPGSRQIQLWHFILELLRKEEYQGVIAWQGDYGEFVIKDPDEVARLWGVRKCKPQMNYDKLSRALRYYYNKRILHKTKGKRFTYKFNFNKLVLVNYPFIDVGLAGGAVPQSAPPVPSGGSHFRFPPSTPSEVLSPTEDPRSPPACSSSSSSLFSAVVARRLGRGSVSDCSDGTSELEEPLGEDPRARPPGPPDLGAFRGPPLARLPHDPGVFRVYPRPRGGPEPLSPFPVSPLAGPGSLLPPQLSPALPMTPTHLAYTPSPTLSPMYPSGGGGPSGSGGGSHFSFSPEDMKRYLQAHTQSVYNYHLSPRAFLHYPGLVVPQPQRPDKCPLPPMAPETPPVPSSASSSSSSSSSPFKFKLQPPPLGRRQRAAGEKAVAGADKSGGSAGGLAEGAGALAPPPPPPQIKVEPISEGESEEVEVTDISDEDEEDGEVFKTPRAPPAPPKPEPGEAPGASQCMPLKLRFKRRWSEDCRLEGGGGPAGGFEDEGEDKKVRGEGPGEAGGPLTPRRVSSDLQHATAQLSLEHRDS
# How it was run: as §1
# [15] = molecular target: T9, ETV3L (Homo sapiens, UniProt Q6ZN32 1-361)
# T9 sequence: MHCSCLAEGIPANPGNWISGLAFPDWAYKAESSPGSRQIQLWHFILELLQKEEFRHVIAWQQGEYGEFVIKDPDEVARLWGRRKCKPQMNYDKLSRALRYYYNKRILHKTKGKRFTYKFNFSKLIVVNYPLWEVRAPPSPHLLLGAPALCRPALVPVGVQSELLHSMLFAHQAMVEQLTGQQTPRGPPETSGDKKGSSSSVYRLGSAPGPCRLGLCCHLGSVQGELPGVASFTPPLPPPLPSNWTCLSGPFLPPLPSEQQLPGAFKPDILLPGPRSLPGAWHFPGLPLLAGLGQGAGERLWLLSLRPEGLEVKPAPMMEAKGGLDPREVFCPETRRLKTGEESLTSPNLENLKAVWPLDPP
# How it was run: as §1
# [16] = molecular target: T10, ETS2 (Homo sapiens, UniProt P15036 1-469)
# T10 sequence: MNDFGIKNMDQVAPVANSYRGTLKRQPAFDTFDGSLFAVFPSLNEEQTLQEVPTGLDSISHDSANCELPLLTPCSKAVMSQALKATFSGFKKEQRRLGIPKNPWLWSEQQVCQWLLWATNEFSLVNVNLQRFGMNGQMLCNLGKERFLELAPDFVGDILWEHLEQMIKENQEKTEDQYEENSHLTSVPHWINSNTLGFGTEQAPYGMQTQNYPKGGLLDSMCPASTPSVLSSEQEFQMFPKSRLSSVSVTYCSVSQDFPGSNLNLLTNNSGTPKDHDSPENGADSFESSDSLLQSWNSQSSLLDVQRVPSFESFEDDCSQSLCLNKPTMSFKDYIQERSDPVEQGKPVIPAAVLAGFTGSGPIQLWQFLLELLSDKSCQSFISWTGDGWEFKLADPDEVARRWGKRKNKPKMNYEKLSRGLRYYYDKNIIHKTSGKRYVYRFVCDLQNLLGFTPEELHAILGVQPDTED
# How it was run: as §1
# [17] = molecular target: T11, ELF5 (Homo sapiens, UniProt Q9UKW6-2 1-255)
# T11 sequence: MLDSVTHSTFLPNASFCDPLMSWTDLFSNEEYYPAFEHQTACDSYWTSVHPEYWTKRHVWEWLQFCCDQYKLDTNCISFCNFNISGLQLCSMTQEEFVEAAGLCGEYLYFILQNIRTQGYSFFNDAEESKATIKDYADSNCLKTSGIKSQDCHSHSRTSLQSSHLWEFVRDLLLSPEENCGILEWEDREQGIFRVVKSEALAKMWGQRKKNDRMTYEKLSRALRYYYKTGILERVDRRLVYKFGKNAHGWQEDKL
# How it was run: as §1
# [18] = molecular target: T12, ETV3 (Homo sapiens, UniProt P41162-2 1-143)
# T12 sequence: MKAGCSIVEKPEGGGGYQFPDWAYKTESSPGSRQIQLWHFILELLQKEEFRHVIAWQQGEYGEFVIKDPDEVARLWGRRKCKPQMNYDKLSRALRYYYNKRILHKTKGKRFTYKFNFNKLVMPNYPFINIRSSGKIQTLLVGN
# How it was run: as §1
# [19] = molecular target: ETV6 (Homo sapiens, UniProt P41212 1-452)
# How it was run: as §1
# Chain of ELF1 (P32519 whole entry): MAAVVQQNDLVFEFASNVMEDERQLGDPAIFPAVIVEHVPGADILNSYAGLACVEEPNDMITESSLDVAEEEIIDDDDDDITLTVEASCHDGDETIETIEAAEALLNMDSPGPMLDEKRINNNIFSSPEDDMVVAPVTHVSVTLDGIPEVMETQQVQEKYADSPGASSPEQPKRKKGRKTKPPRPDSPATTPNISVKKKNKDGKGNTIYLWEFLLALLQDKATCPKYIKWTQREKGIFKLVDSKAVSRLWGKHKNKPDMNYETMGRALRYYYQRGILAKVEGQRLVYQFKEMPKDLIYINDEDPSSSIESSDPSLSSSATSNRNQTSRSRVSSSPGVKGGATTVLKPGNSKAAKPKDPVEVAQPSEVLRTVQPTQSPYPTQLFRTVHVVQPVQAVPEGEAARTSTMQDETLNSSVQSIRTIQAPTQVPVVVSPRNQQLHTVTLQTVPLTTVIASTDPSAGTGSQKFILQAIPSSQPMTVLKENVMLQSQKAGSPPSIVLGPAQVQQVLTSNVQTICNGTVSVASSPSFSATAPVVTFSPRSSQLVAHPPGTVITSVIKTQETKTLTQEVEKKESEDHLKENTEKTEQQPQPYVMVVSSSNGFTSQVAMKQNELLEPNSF
# Chain of ETV5 (P41161 whole entry): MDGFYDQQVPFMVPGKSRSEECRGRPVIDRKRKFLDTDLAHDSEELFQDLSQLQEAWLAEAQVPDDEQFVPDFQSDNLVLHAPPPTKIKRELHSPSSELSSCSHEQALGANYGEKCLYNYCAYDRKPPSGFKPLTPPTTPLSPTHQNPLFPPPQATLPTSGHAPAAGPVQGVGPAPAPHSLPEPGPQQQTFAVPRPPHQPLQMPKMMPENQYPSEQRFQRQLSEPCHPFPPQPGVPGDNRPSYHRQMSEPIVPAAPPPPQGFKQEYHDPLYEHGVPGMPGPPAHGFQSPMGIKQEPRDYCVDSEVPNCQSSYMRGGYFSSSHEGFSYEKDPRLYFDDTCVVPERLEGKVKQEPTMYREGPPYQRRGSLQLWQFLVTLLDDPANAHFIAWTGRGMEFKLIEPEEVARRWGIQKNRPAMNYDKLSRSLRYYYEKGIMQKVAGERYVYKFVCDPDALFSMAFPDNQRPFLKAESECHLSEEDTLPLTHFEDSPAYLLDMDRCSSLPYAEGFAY
# Chain of ETV1 (P50549 whole entry): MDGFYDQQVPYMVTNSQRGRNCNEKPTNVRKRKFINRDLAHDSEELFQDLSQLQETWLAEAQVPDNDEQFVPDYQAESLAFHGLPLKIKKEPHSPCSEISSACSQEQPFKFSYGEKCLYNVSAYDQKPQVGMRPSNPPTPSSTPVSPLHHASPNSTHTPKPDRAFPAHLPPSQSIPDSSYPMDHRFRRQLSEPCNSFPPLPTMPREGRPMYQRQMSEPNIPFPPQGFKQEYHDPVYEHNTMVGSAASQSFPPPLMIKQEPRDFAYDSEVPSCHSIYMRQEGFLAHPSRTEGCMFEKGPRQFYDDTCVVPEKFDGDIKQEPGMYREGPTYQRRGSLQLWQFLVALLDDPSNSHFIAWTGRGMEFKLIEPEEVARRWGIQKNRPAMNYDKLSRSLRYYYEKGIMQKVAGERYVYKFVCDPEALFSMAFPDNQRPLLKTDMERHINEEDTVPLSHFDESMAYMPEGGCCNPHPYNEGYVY
# Chain of ELF4 (Q99607 whole entry): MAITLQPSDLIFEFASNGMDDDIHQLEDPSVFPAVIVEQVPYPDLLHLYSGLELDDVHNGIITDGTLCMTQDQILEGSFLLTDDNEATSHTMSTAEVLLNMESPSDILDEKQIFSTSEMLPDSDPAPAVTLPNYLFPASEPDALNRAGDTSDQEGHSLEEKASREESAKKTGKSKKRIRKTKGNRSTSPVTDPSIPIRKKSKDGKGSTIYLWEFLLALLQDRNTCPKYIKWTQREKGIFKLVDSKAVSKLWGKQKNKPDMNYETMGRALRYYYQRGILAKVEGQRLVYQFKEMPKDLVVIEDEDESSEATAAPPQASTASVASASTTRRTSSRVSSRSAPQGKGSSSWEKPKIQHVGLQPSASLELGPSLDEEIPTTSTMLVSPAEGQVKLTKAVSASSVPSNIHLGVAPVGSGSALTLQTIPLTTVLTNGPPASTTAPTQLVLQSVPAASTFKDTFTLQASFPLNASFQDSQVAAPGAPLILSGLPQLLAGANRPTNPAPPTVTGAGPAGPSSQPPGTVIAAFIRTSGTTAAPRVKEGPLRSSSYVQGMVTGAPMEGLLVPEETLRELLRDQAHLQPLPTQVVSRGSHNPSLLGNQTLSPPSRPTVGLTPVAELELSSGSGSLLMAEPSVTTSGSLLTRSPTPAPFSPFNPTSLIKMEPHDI
# Chain of SPIB (Q01892 whole entry): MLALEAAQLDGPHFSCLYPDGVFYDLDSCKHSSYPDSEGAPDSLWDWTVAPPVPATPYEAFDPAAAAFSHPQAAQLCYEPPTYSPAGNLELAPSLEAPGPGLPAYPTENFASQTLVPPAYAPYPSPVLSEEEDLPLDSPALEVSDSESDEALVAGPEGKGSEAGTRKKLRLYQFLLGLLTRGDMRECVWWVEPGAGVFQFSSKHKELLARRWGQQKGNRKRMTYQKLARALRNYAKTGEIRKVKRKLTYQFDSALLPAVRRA
# Chain of ETV6 (P41212 whole entry): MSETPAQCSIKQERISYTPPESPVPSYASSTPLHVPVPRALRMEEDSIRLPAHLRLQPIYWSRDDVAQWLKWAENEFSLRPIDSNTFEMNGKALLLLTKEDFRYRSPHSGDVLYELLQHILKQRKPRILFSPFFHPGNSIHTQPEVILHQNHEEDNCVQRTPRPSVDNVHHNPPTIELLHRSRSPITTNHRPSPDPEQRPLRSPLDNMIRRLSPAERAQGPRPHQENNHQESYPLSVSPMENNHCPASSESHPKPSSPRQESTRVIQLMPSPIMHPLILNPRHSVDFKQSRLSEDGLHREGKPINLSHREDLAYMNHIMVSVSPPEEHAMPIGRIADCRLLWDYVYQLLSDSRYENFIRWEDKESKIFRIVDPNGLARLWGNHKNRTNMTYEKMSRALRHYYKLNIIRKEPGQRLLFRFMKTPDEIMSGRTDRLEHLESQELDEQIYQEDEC
sequence,measurement,setting,value
CATCGC,binding signal,[1],"1.08 fold enrichment (6-mer frequency, TF over GST control)"
same,binding signal,[2],"1.13 fold enrichment (6-mer frequency, TF over GST control)"
same,binding signal,[3],"1.13 fold enrichment (6-mer frequency, TF over GST control)"
same,binding signal,[4],"1.06 fold enrichment (6-mer frequency, TF over GST control)"
same,binding signal,[5],"1.06 fold enrichment (6-mer frequency, TF over GST control)"
same,binding signal,[6],"1.06 fold enrichment (6-mer frequency, TF over GST control)"
same,binding signal,[7],"1.1 fold enrichment (6-mer frequency, TF over GST control)"
same,binding signal,[8],"1.23 fold enrichment (6-mer frequency, TF over GST control)"
same,binding signal,[9],"1.07 fold enrichment (6-mer frequency, TF over GST control)"
same,binding signal,[10],"1.04 fold enrichment (6-mer frequency, TF over GST control)"
same,binding signal,[11],"1.03 fold enrichment (6-mer frequency, TF over GST control)"
same,binding signal,[12],"1.13 fold enrichment (6-mer frequency, TF over GST control)"
same,binding signal,[13],"1.06 fold enrichment (6-mer frequency, TF over GST control)"
same,binding signal,[14],"1.06 fold enrichment (6-mer frequency, TF over GST control)"
same,binding signal,[15],"1.21 fold enrichment (6-mer frequency, TF over GST control)"
same,binding signal,[16],"1.14 fold enrichment (6-mer frequency, TF over GST control)"
same,binding signal,[17],"1.03 fold enrichment (6-mer frequency, TF over GST control)"
same,binding signal,[18],"1.1 fold enrichment (6-mer frequency, TF over GST control)"
same,binding signal,[19],"1.02 fold enrichment (6-mer frequency, TF over GST control)"
